Test results from PubChem BioAssay AID2025 (NMMLSC, 2009).
In all, about 330,000 compounds went through this assay and about 980 (0.3%) were called active. The full list was thinned out, with actives kept by preference. Values without a mark were called inactive.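 Rule for the calls: active = percent response vs DMSO below 50%; inconclusive = fewer than 70 events counted for the yeast strain; inactive = the rest.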

test: compounds altering RPL19A-GFP fluorescence, TOR branch – cell-based, S. cerevisiae, multiplex flow cytometry, MLPCN, primary screen (AID 2025);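 note: median channel GFP fluorescence of the barcoded RPL19A-GFP strain; ratio of sample median GFP to plate DMSO average so 100% = DMSO; lower means less RPL19A-GFP as with rapamycin TOR inhibition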; conditions: S. cerevisiae RPL19A-GFP strain, 3 h, at 10 µM, active compounds read low

In the case of `COc1ccc(CN2CC(C(=O)NCCc3ccc(Cl)cc3)CC2=O)cc1` (stereo not drawn), the percent response vs DMSO is reported as 32.5% [may fluoresce violet] (active).
With `OCc1nc(CO)n(Cc2ccccc2)n1` the percent response vs DMSO was 34.3% [may fluoresce violet] (active).
With `CCOc1cc(N2CCOCC2)c(OCC)cc1NC(=O)COc1cccc2cccnc12` the percent response vs DMSO was 38.4% [may fluoresce violet] (active).
For `Cc1ccc(C(=O)Nc2c(C#N)c(C)c(C)n2Cc2ccccc2)cc1`, the percent response vs DMSO was 43.3% [may fluoresce violet] (active).
With `Cc1c2cnn(CC(=O)NCc3ccccn3)c(=O)c2c(C)n1Cc1ccc(Cl)cc1` the percent response vs DMSO was 28.5% [may fluoresce violet] (active).
In the case of `O=C(NCc1ccccc1Cl)C1CCN(S(=O)(=O)c2cccc3nonc23)CC1`, the percent response vs DMSO is reported as 49% [may fluoresce violet] (active).
With `CC(=O)O[C@]1(C(C)=O)CC[C@H]2[C@@H]3C=C(C)C4=CC(=O)CC[C@]4(C)[C@H]3CC[C@@]21C` the percent response vs DMSO was 33% [may fluoresce violet] (active).
In the case of `CCCS(=O)(=O)Nc1ccc(-c2cn3c(n2)SCC3)cc1`, the percent response vs DMSO is reported as 40.4% [may fluoresce violet] (active).
With `CCc1ccc(OCC2c3cc(OC)c(OC)cc3CCN2C(C)=O)cc1` (stereo not drawn) the percent response vs DMSO was 42.9% [may fluoresce violet] (active).

First: COc1ccc(CN2CC(C(=O)NCCN3CCN(c4ccccc4F)CC3)CC2=O)cc1 (stereo not drawn)
Second: COc1ccc(CN2CC(C(=O)NC3CCCCC3)CC2=O)cc1 (stereo not drawn)
The percent response vs DMSO of the first is higher: 99.6% for the first, 99.4% for the second.

Going from `O=C1C=CC(=O)N1c1ccc(N2CCCCC2)cc1` to `COc1ccccc1NC(=S)N1CCN(c2ccc(F)cc2)CC1`, the percent response vs DMSO rises from 64.6% to 106%.

Compared with `CCOc1ccc(Br)cc1S(=O)(=O)Nc1ccc(C(=O)OC(C)C(=O)N(C)c2ccccc2)cc1` (stereo not drawn), `Cc1ccccc1S(=O)(=O)N1[C@@H](c2cccc(Cl)c2)C(C(=O)O)=CC[C@H]1c1ccc(Cl)cc1` is higher in percent response vs DMSO: 99.2% for the first, 99.8% for the second.

Compared with `Cc1nn(Cc2ccccc2)c(C)c1NS(=O)(=O)c1ccccc1`, `Cc1c(C#N)c(NC(=O)c2ccccc2)n(Cc2ccccc2)c1C` is lower in percent response vs DMSO: 125% for the first, 92.3% for the second.

Compared with `Nc1c(-c2ccccc2)nnn1Cc1ccccc1`, `O=C(Cn1ncc2c3ccccc3n(Cc3ccccc3)c2c1=O)NCc1ccccn1` is higher in percent response vs DMSO: 93.1% for the first, 93.6% for the second.

`CCOc1ccccc1N1C(=O)CC(Sc2nccc(C)n2)C1=O` (stereo not drawn) and `CCOc1cc(N2CCOCC2)c(OCC)cc1NC(=O)c1cc(C)nc2ccccc12` are the same in percent response vs DMSO: 101% for the first, 101% for the second.

Going from `C=C1CCN([C@@H](Cc2ccccc2)C(=O)N2CCOCC2)S(=O)(=O)c2ccccc21` to `O=C(CN1C(=O)COc2ccc(Cl)cc21)N1CCOCC1`, the percent response vs DMSO falls from 102% to 101%.

Compared with `CCOc1cc(N2CCOCC2)c(OCC)cc1NC(=O)COc1cccc(Cl)c1`, `COc1cccc(NC(=O)CSc2nnc(Cc3ccc(OC)c(OC)c3)o2)c1` is lower in percent response vs DMSO: 101% for the first, 97.7% for the second.

Compared with `CCCOc1ccc(-c2c(C(=O)N/N=C/c3ccco3)nnn2-c2nonc2N)cc1`, `O=C(CCS(=O)(=O)c1cccc2nonc12)NCCc1ccccc1Cl` is higher in percent response vs DMSO: 99.2% for the first, 104% for the second.

First: COc1ccc(Cn2c(C)c(C)c(C#N)c2NC(=O)Nc2ccc(F)cc2)cc1
Second: Cc1ccc(Cn2c(C)c3cnn(CC(=O)NCc4ccccn4)c(=O)c3c2C)cc1
The percent response vs DMSO of the first is lower: 97.2% for the first, 99.3% for the second.

First: N#Cc1ccc(C(=O)Nc2nc(-c3cccs3)c(C(=O)C(F)(F)F)s2)cc1
Second: COc1cc(NC(=O)c2ccc(-c3csc(C)n3)cc2)c(OC)cc1Cl
The percent response vs DMSO of the first is lower: 97.5% for the first, 102% for the second.

Going from `CCCc1noc2c1/C(=N\O)CCC2` to `CCCCc1c(O)nc2n(c1=O)CCS2`, the percent response vs DMSO falls from 98.8% to 93.4%.

Going from `CCCc1nn2c(=O)cc(CSCC(=O)Nc3cccc(C)c3)nc2s1` to `CCS(=O)(=O)Nc1ccc(C2=NN(C(C)=O)C(c3cccs3)C2)cc1` (stereo not drawn), the percent response vs DMSO rises from 98% to 102%.

Going from `O=C(NCc1ccccc1Cl)C1CCN(S(=O)(=O)N2CCOCC2)CC1` to `NC(=O)C1CCN(CC(O)CSc2ccc(F)cc2)CC1` (stereo not drawn), the percent response vs DMSO rises from 91% to 99.8%.

Going from `CC(=O)C12CC(C)=C(C)CC1CC1C3CCC4=CC(=O)CCC4(C)C3CCC12C` (stereo not drawn) to `Cc1cccc(C(=O)NC(=S)N(C)C2CCCCC2)c1`, the percent response vs DMSO falls from 99.3% to 96.9%.

First: CC(C)CCN1CCN=C1N(C)C
Second: COc1ccc(CC(NC(C)=O)C(=O)NC2CCN(C(=O)c3ccc(OC)c(OC)c3)CC2)cc1OC (stereo not drawn)
The percent response vs DMSO of the first is higher: 99.1% for the first, 93.8% for the second.

Going from `COc1ccc2[nH]c(=O)c(C3c4cc(OC)c(OC)cc4CCN3C(=O)c3ccco3)cc2c1` (stereo not drawn) to `COc1ccccc1-n1nnnc1S(=O)(=O)Cc1ccc(Cl)cc1`, the percent response vs DMSO falls from 103% to 102%.
